VP16 counter: counter-screen for ROR gamma inhibitors: Gal4-VP16 reporter; Drosophila S2 Gal4-VP16 UAS-luciferase, luminescence, 20 h; hit rate 3.5% among 310,000; AID 2546; Potency, µM (top dose mostly 53.6 µM), usual class: inhibitors;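 note: Gal4-VP16 expression switched on by copper sulfate through the metallothionein promoter; nearly all actives have a fitted effect of over 50% in size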
Giardia killer: kills Giardia lamblia; hit rate 0.15% among 340,000; AID 540267; activity change, % at 7.66 µM, hits read low; Giardia lamblia trophozoite viability; in the data active = activity change below about -80%; inconclusive = between about -30% and that limit;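 note: parasites exposed to compound for two days anaerobically before the ATP read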
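Trophozoite viability was measured as ATP-dependent luminescence, read 15-30 min after reagent addition. Before that, parasites at 100 cells/well were exposed to compounds for 48 h, anaerobically, at 37 deg C.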
p53 reactivator: restores transcriptional activity of mutant p53. H1299 p53-A138V BP100-luciferase reporter, luminescence, 24 h. Potency, µM (highest dose often 92.2 µM), hits mostly activators. hit rate 0.063% among 320,000. AID 504706; note: nearly all actives have a fitted effect of over 45% in size
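H1299 (p53-null), stable ts p53-A138V + BP100-Luc; 1000 cells/well, Opti-MEM/10% FBS; cpd 4 pt, 1:5; 24 h, 37 deg C, 5% CO2; detection reagent 10 min RT; luminescence.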
BRCA1 expr act: BRCA1 expression activation; MCF7-BRCA1-FFLuc reporter, luminescence, 48 h; response scale: scaled: vehicle 0%, 10 µM genistein 100%; hit rate 1.1% among 380,000; Potency, µM (series often up to 46.1 µM), most hits filed as activators; note: nearly all actives have a fitted effect of over 80% in size
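MCF7-BRCA1-FFLuc cells, 2000/well in phenol-red-free MEM, attached 2 h then treated 48 h at 37 C. Luciferase luminescence read 15 min after reagent; normalized to genistein maximum activation (10microM) and DMSO, concentration-response fitted.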
RORg inh: ROR gamma (mouse) transcription inhibition. P51450. Drosophila S2 Gal4-RORgamma UAS-luciferase reporter, 20 h. Potency, µM (titrated, usually from 53.6 µM), hits mostly inhibitors. hit rate 5.4% among 310,000. AID 2551; note: nearly all actives have a fitted effect of over 60% in size
Target sequence (P51450 whole entry, looked up, the tested form may be a part): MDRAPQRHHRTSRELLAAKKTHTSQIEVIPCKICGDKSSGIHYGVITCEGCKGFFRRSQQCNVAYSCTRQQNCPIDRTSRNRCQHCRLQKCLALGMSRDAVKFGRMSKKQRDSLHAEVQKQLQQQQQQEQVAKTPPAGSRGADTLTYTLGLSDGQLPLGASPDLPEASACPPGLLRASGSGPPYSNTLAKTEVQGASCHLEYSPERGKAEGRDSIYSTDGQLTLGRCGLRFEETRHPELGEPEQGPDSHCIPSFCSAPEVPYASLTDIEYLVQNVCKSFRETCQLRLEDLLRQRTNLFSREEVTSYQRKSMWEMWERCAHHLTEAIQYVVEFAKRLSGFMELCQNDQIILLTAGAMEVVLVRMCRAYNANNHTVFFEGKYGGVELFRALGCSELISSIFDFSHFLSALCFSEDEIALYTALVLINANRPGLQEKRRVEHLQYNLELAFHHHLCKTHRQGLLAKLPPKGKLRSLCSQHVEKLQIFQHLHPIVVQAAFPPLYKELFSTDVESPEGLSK
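Compounds are pin-transferred onto Drosophila Schneider cells expressing a copper-inducible Gal4–ROR gamma transactivation domain fusion. After 1 hr, copper sulfate is added to 700 uM final; luciferase is read 20 hr later.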
ELG1 repair inh: ELG1-dependent DNA repair inhibition; Potency, µM (series often up to 46.1 µM), hits mostly inhibitors; HEK293T ELG1-luciferase reporter, luminescence, 16 h; DNA damage induced by 5-fluorouridine; hit rate 2.3% among 330,000; AID 504467; note: nearly all actives have a fitted effect of over 55% in size
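In this reporter screen, reduction of luminescence relative to DMSO vehicle indicated activity. Compounds and 5-fluorouridine were added together to 2,000 cells per well, incubated for 16 hr at 37 °C, then developed with ONE-Glo.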
Hits are given with their value; . = inactive; ? = inconclusive; / = not tested or not shown. An excerpt weighted towards active compounds, which were near 7.6% of everything screened. Unless noted, calls come from the whole dose curve; as a rule, active = well fitted curve in the direction sought with a large enough effect; inconclusive = small, poorly fitted or top-dose-only effect, or another doubt; inactive = no such curve, though single readings can be large; an effect the other way counts as inactive or inconclusive.

SMILES	VP16 counter	Giardia killer	p53 reactivator	BRCA1 expr act	RORg inh	ELG1 repair inh
CN(C)CCN(C(=O)c1ccc(Br)s1)c1nc2cc3c(cc2s1)OCCO3	.	.	.	.	.	?
CCOC(=O)c1ccc(N=Nc2c(C)[nH]n(-c3ccccc3)c2=O)cc1	.	.	/	.	.	.
COc1cccc(C(=O)CN2CCN(S(=O)(=O)c3cccc([N+](=O)[O-])c3)CC2)c1	.	.	.	.	.	.
COc1ccccc1-n1c(-c2ccccc2)c[n+]2c1CCc1ccccc1-2	8.91µM	.	.	.	?	3.26µM
CCOCCCNC(=O)c1cc(Sc2ccc(F)cc2)nc2ccccc12	.	.	.	.	?	18µM
CC(C)c1ccc(NC(=O)Cn2nnc(C(=O)NCc3cccs3)c2N)cc1	/	/	/	.	/	/
Oc1c(Cl)cc(Cl)cc1C=Nc1ccccc1N1CCCC1	?	/	.	/	16µM	.
O=C(CNC(=O)c1ccc(Br)o1)NNC(=O)c1ccccc1O	/	.	.	.	/	.
CCOC(=O)c1c(NC(=O)CSc2nnc(-c3c[nH]c4ccccc34)n2CC)sc2c1CCCC2	.	.	.	.	?	.
O=C(NNC(=S)NCc1ccc(Cl)cc1)c1ccc(Br)o1	.	.	.	.	.	.
CCCCCn1c(=S)[nH]c2cc(C(=O)N3CCCC3)ccc2c1=O	.	.	.	.	3.2µM	?
Cc1[nH]nc2c1C1(CCN(C(=O)OCc3ccccc3)CC1)C(C#N)=C(N)O2	?	.	.	.	5.01µM	.
Clc1ccc(-n2ncc3c(NCc4ccccn4)ncnc32)cc1	.	.	.	10µM	.	.
O=C1NCCCCC1NC1CC(=O)N(c2ccccc2)C1=O (configuration not stated)	.	.	.	.	.	.
CCOC(=O)Nc1ccc2c(c1)N(C(=O)CCN(CC)CC)c1ccccc1S2=O (configuration not stated)	13µM	.	.	.	?	.
Nc1nonc1NC(=O)CSc1ncccc1C(=O)O	.	.	.	.	.	.
CCN(CC)c1nc(NN)nc(Nc2ccc(C)c(Cl)c2)n1	/	.	/	.	/	/
N#C/C(=C\c1cccc(Br)c1)C(=O)N1CCCCC1	?	.	.	.	2.51µM	?
Cc1ccc(C(NC(=O)N2CCOCC2)=C(Cl)Cl)cc1F	2.24µM	.	.	.	22.4µM	.
CC(C)(C)c1n[nH]c2c1CCCC2	.	.	.	.	11µM	.
CC(C)C(NS(=O)(=O)c1ccccc1F)C(=O)OCC(=O)NCc1ccco1 (configuration not stated)	/	.	.	.	/	.
Cc1ncc(CO)c(/C=N/Nc2ccc(C(F)(F)F)cn2)c1O	16µM	.	?	.	?	?
CC(C)(C)c1ccc(OCc2ccc(C(=O)N/N=C/c3ccc([N+](=O)[O-])cc3)o2)cc1	10µM	.	?	?	?	.
CCOC(=O)c1c(NC(=O)C2=C(C)NC(=S)NC2c2ccccc2C(F)(F)F)sc(C)c1C (configuration not stated)	3.55µM	.	.	.	?	23.1µM
C/C(=N/NC(=S)Nc1cccc(C)c1)c1cccc([N+](=O)[O-])c1	10µM	.	.	.	2.8µM	.
SMILES	VP16 counter	Giardia killer	p53 reactivator	BRCA1 expr act	RORg inh	ELG1 repair inh
Cn1c(=O)c(=O)n(C)c2cc(S(=O)(=O)N3CCC(Cc4ccccc4)CC3)ccc21	.	.	.	.	.	.
CC1=CC(C)(C)Nc2ccc(OC(=O)CN3C(=O)CCC3=O)cc21	7.1µM	.	.	.	5.6µM	?
COc1cc(OC)c(N(C)S(=O)(=O)c2cccc(C(=O)NC3=NCCS3)c2)cc1Cl	?	.	.	.	10µM	16µM
CC(=O)Nc1ccc(-c2csc(NCc3ccco3)n2)cc1	?	.	?	?	?	?
CCOC(=O)N/C(N)=N/c1nc2ccccc2s1	28.2µM	.	?	?	?	?
O=C(Nc1ccncc1)c1cc(-c2cccc(Br)c2)nc2ccccc12	/	.	.	.	/	?
COC(=O)c1n[nH]c2ccccc12	.	.	.	.	.	.
COc1ccc(C2=NOC(C)(c3nnc(-c4ccc(F)cc4)o3)C2)cc1 (configuration not stated)	.	.	.	.	.	?

Source: PubChem
